Screening data from PubChem.
An excerpt weighted towards active compounds, which were near 6.9% of everything screened.
KB-V1 cytotox: kills drug-selected multidrug resistant KB-V1 cells. KB-V1 MDR cells viability, CellTiter-Glo, 72 h. Potency, µM (titrated, usually from 46.1 µM), usual class: cytotoxic. hit rate 3.4% among 400,000; note: nearly all actives have a fitted effect of over 60% in size
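Readout: CellTiter-Glo luminescence, 10 min after addition. Cells: KB-V1 MDR subline, 72 h at 37 degrees C with compound. Analysis: corrected, normalized data fitted to concentration-effect curves.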
MCF10A rerep: induces DNA re-replication in MCF 10a normal breast cells; MCF 10A DNA re-replication, Hoechst nuclear intensity, 48 h; Potency, µM (top dose mostly 46.1 µM), actives largely listed as activators; hit rate 2.9% among 350,000; note: nearly all actives have a fitted effect of over 50% in size
SW480 rerep: inducers of DNA re-replication in SW480 colon cancer cells | SW480 DNA re-replication, Hoechst DNA content imaging, 48 h | Potency, µM (titrated, usually from 46.1 µM), hits mostly activators | hit rate 1.8% among 340,000; note: nearly all actives have a fitted effect of over 55% in size
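SW480 cells exposed to compounds for 48 hr at 37 C, 5% CO2, then Hoechst-stained 40 min. Nuclear DNA content imaged by fluorescence scanning (405 nm excitation, 500-530 nm emission); re-replication scored as increased high-intensity nuclei.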
Giardia killer: Giardia lamblia killing; hit rate 0.15% among 340,000; activity change, % at 7.66 µM, hits read low; AID 540267; Giardia lamblia trophozoite viability; in the data active = activity change below about -80%; inconclusive = between about -30% and that limit;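 note: parasites exposed to compound for two days anaerobically before the ATP read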
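Anaerobic 48 hrs incubation at 37 deg C of 100 trophozoites/well with test compounds; ATPLite 1-Step luminescence, 15-30 min RT, reports cellular ATP as viability.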
ASM inhibitor: inhibitors of human secretory acid sphingomyelinase; P17405; hit rate 0.006% among 340,000; Potency, µM (doses to about 57.5 µM), most hits filed as inhibitors; placental ASM, HMU-PC fluorogenic substrate, 60 min; AID 504937
Target sequence (P17405 47-631 limits assumed): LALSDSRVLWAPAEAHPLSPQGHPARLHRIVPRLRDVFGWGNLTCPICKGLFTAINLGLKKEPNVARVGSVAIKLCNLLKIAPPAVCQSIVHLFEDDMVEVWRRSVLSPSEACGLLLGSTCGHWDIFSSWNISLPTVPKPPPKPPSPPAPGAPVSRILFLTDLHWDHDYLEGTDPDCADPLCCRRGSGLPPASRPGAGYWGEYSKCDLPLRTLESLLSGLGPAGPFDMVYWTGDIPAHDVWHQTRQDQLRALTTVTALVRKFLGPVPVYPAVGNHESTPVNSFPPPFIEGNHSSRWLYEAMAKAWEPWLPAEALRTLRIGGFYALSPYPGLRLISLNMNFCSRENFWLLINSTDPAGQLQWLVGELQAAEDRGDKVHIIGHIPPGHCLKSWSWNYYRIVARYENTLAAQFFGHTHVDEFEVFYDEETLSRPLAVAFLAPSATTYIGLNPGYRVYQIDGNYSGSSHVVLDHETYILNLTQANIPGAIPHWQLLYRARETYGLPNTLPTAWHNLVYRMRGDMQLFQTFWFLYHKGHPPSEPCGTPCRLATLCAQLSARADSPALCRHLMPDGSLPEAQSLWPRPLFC
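Fluorescence read-out (Ex 386 nm, Em 447 nm) after stopping the reaction at pH 10. Enzyme: ASM from human placenta; substrate HMU-PC0, 9 uM final; 60 min, 37 °C. Compound preincubation 10 min, ambient temperature.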
KB-3-1 tox: kills parental KB-3-1 adenocarcinoma cells | Potency, µM (titrated, usually from 46.1 µM), most hits filed as cytotoxic | hit rate 1.4% among 400,000 | KB-3-1 viability, CellTiter-Glo ATP luminescence, 72 h | AID 1347075; note: nearly all actives have a fitted effect of over 60% in size
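72 h, 37 °C compound treatment of KB-3-1 parental cells; CellTiter-Glo added, 10 min, luminescence read. Data corrected against DMSO-only plates and normalized before curve fitting.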
Large screens that a line does not name were inactive; ! = a repeat was not active. Unless noted, calls come from the whole dose curve; as a rule, active = well fitted curve in the direction sought with a large enough effect; inconclusive = small, poorly fitted or top-dose-only effect, or another doubt; inactive = no such curve, though single readings can be large; an effect the other way counts as inactive or inconclusive.

CCCCN(Cc1ccccc1)S(=O)(=O)c1cc(Br)cc2c1N(C(C)=O)C(C)C2 (configuration not stated)	KB-V1 cytotox 21µM
Cc1nnc(NCc2ccc(Cl)cc2)c2c1nnn2Cc1ccc(F)cc1	KB-V1 cytotox inconclusive (no result: MCF10A rerep, SW480 rerep, Giardia killer, ASM inhibitor)
OC(CN1CCCC1)c1ccccc1 (configuration not stated)	none (no result: MCF10A rerep, SW480 rerep, Giardia killer, ASM inhibitor)
O=C1CN(C(=O)c2ccc(S(=O)(=O)N3CCCCC3)cc2)C(c2ccc(F)cc2)c2cc(Cl)ccc2N1 (configuration not stated)	KB-3-1 tox inconclusive (no result: MCF10A rerep, SW480 rerep, Giardia killer, ASM inhibitor)
Cc1cc(-c2ccc(C)c(S(=O)(=O)N3CCOc4ccc(Cl)cc43)c2)on1	none (no result: MCF10A rerep, SW480 rerep, Giardia killer, ASM inhibitor)
CCCOc1ccc(C(=O)C(CN2CCCC2)c2ccccc2)cc1 (configuration not stated)	KB-V1 cytotox inconclusive, MCF10A rerep 8.2µM, SW480 rerep inconclusive, KB-3-1 tox 23µM
CC1(C(=O)NCc2ccco2)Cc2c(-c3ccc(C(N)=O)cc3)ccnc2O1 (configuration not stated)	KB-3-1 tox 18µM (no result: MCF10A rerep, SW480 rerep, Giardia killer, ASM inhibitor)
O=C1CCc2cc(S(=O)(=O)Nc3ccc(Cl)c(Cl)c3)ccc2N1	none (no result: MCF10A rerep, SW480 rerep, Giardia killer, ASM inhibitor)
O=C(NN=C1c2ccccc2-c2ccccc21)c1ccccn1	KB-V1 cytotox 5.17µM, SW480 rerep inconclusive
CCOC(=O)C1(Cc2cccc(OC)c2)CCN(Cc2ccccc2OC)CC1	KB-V1 cytotox inconclusive
Cc1cc(C)cc(-n2c(C)cc(/C=C3\C(=N)N4N=C(CC(C)C)SC4=NC3=O)c2C)c1	KB-V1 cytotox 21µM, MCF10A rerep 18µM, KB-3-1 tox inconclusive
Cc1ccc(C)c(NC(=O)C(=O)NCC(c2cccnc2)N2CCN(c3ccc(F)cc3)CC2)c1 (configuration not stated)	KB-3-1 tox inconclusive (no result: MCF10A rerep, SW480 rerep, Giardia killer, ASM inhibitor)
CCOc1ccc(S(=O)(=O)N2CCCC(C(=O)Nc3ccccc3)C2)cc1 (configuration not stated)	KB-V1 cytotox 10µM
Cc1ccc(Sc2nnc(Cc3ccccc3)c3ccccc23)cc1	KB-V1 cytotox inconclusive, MCF10A rerep inconclusive, SW480 rerep inconclusive
CCCN1C/C(=C/c2cccc([N+](=O)[O-])c2)C(=O)/C(=C/c2cccc([N+](=O)[O-])c2)C1	KB-V1 cytotox inconclusive, MCF10A rerep 0.92µM, SW480 rerep 1.6µM, KB-3-1 tox inconclusive
O=C(c1ccco1)N1CCN(c2ncnc3c2nnn3Cc2ccccc2Cl)CC1	KB-V1 cytotox 5.8µM
CCc1ccc(C(=O)CSc2nc3cc(S(=O)(=O)N4CCOCC4)ccc3n2CC)cc1	KB-V1 cytotox 21µM
CC(C)CCn1c(SC(C)C#N)nc2ccccc2c1=O (configuration not stated)	none (no result: MCF10A rerep, SW480 rerep, ASM inhibitor)
N=c1c2c(ncn1CCCO)Oc1c(ccc3ccccc13)C2c1ccccc1 (configuration not stated)	KB-V1 cytotox 16.4µM, MCF10A rerep inconclusive, SW480 rerep inconclusive, KB-3-1 tox inconclusive
Cc1cc(C)c2nc(Cl)c(CN(Cc3ccco3)C(=O)Nc3ccccc3C)cc2c1	MCF10A rerep inconclusive, SW480 rerep inconclusive
CC(C)[C@@H](NC(=O)OC(C)(C)C)c1cc(C(=O)c2c(-c3ccccc3)[nH]c3ccccc23)c(N)s1	KB-V1 cytotox 23µM, KB-3-1 tox inconclusive (no result: MCF10A rerep, SW480 rerep, Giardia killer, ASM inhibitor)
CC(C)CC(C(=O)NCc1ccc(F)cc1)N1Cc2ccccc2C1=O (configuration not stated)	none (no result: MCF10A rerep, SW480 rerep, Giardia killer, ASM inhibitor)
CCN1C(=O)/C(=C\N2CCN(c3ccc(F)cc3)CC2)SC1=S	KB-V1 cytotox 2.59µM
Cc1cc2c(cc1NS(=O)(=O)c1ccc(F)cc1)n(C)c(=O)c(=O)n2C	KB-V1 cytotox inconclusive (no result: MCF10A rerep, SW480 rerep, Giardia killer, ASM inhibitor)
O=C(CSc1nc2cc([N+](=O)[O-])ccc2n1-c1ccc(F)cc1)NC1CCS(=O)(=O)C1 (configuration not stated)	KB-V1 cytotox 23.1µM
Cn1c(SCC(=O)Nc2ccccc2-c2ccccc2)nnc1-c1ccco1	KB-V1 cytotox 18.4µM, SW480 rerep inconclusive
CCCCCC(=O)Nc1cc(S(=O)(=O)N2CCOCC2)ccc1Oc1ccc(OCC)cc1	KB-V1 cytotox inconclusive
COc1cccc(CN2CCNC(=O)C2CC(=O)NCc2cc(C(C)C)no2)c1 (configuration not stated)	KB-3-1 tox inconclusive
O=C(CN(c1cccc([N+](=O)[O-])c1)S(=O)(=O)c1ccccc1)NCc1ccccc1	KB-V1 cytotox 5.8µM
O=C(Nc1ccc2ccccc2c1)Nc1nnc(-c2ccccc2F)s1	KB-3-1 tox inconclusive (no result: MCF10A rerep, SW480 rerep, Giardia killer, ASM inhibitor)
Cc1nc(SCC(=O)Nc2ccc3c(c2)OCCO3)c2oc3ccccc3c2n1	KB-V1 cytotox 16.4µM
CCCNC(=O)c1ccccc1NC(=O)COc1ccc(OC)cc1	KB-V1 cytotox 4.6µM
CCN(CC)C(=O)Cn1ncc2c([nH]c3ccccc32)c1=O	none (no result: MCF10A rerep, SW480 rerep, Giardia killer, ASM inhibitor)
OC[C@@H]1O[C@](CO)(O[C@H]2O[C@H](CO)[C@@H](O)[C@H](O)[C@H]2O)[C@H](O)[C@H]1O	none (no result: KB-V1 cytotox, Giardia killer, ASM inhibitor, KB-3-1 tox)
CCCCC(=O)NC(c1ccc(C(C)C)cc1)c1ccc2cccnc2c1O (configuration not stated)	MCF10A rerep 18.4µM, SW480 rerep inconclusive, KB-3-1 tox inconclusive
Cc1ccc(CNC(=O)c2ccc3c(=O)n(CC4CCCO4)c(=S)[nH]c3c2)cc1 (configuration not stated)	KB-V1 cytotox 16µM, MCF10A rerep inconclusive
Nc1c(Br)cc(C=O)cc1Br	none (no result: MCF10A rerep, SW480 rerep, Giardia killer, ASM inhibitor)
O=S(=O)(c1ccccc1)N1CCN(S(=O)(=O)c2ccccc2)c2ccccc21	KB-V1 cytotox 21µM
CC(C)c1ccc(NC(=O)c2cc3c([nH]c2=O)CC(C)(C)CC3=O)cc1	none (no result: MCF10A rerep, SW480 rerep, Giardia killer, ASM inhibitor)
CCCCn1c(=N)n(CC(O)COc2cccc(C)c2)c2ccccc21 (configuration not stated)	KB-V1 cytotox 20.6µM, SW480 rerep inconclusive, KB-3-1 tox 20.6µM
O=c1oc(-c2cccs2)nc2sc3c(c12)CCC3	none
Cc1cccc2sc(NC(=O)c3cccc(S(=O)(=O)N4CCc5ccccc54)c3)nc12	MCF10A rerep inconclusive
CCOc1cc(CNc2ccc(C(=O)O)cc2)ccc1OCc1ccccc1	none (no result: MCF10A rerep, SW480 rerep, Giardia killer, ASM inhibitor)
COc1ccc(N2CCN(C(=O)C(CC(C)C)NS(=O)(=O)c3ccc4nc(C)sc4c3)CC2)cc1 (configuration not stated)	none (no result: MCF10A rerep, SW480 rerep, Giardia killer, ASM inhibitor)
Cc1ccc(-c2nnc(NC(=O)CCS(=O)(=O)c3ccc(F)cc3)o2)c(C)c1	MCF10A rerep 8.2µM
BrC(=C\c1ccccc1)/C=N/N1CCN(c2ccccn2)CC1	KB-V1 cytotox inconclusive, MCF10A rerep 21µM, SW480 rerep inconclusive
COc1ccc(Cc2nnc(SC(C)C(=O)Nc3ccc(C(N)=O)cc3)o2)cc1 (configuration not stated)	none
